# Test results: PubChem BioAssay (NCATS)
# Records with an inconclusive call do not appear. A call without a number means that no potency is given here. Unmarked numbers belong to inactive results. Active and inactive are the calls of the source. The call rests on the fitted dose curve; in most records, active means well fitted curve in the direction sought with a large enough effect; inconclusive means small, poorly fitted or top-dose-only effect, or another doubt; inactive means no such curve, though single readings can be large; an effect the other way counts as inactive or inconclusive.
# What was measured:
# C33A = test: Primary qHTS to identify gynecologic anti-cancer compounds using libraries of approved drugs and bioactive compounds (AID 1345084); details: Gynecologic cancer cell panel viability, ATPlite luminescence, 48 h; series mostly up to 57.5 µM; further: nearly all actives have a fitted effect of over 55% in size
# Method in brief: (§1)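 Five-point cytotoxicity, 48 h drug exposure at 37 C, 5% CO2, on cells seeded 16 h beforehand. ATP content read by ATPlite luminescence.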
# CAOV3 = test: as above; details: Gynecologic cancer cell panel viability, ATPlite luminescence, 48 h; series mostly up to 57.5 µM
# Method in brief: as §1
# CASKI = test: as above; details: Gynecologic cancer cell panel viability, ATPlite luminescence, 48 h; series mostly up to 57.5 µM
# Method in brief: as §1
# HeLa = test: as above; details: Gynecologic cancer cell panel viability, ATPlite luminescence, 48 h; series mostly up to 57.5 µM
# Method in brief: as §1
# JEG-3 = test: as above; details: Gynecologic cancer cell panel viability, ATPlite luminescence, 48 h; series mostly up to 57.5 µM
# Method in brief: as §1
# OV90 = test: as above; details: Gynecologic cancer cell panel viability, ATPlite luminescence, 48 h; series mostly up to 57.5 µM
# Method in brief: as §1
# SKOV3 = test: as above; details: Gynecologic cancer cell panel viability, ATPlite luminescence, 48 h; series mostly up to 57.5 µM
# Method in brief: as §1
# Tov112D = test: as above; details: Gynecologic cancer cell panel viability, ATPlite luminescence, 48 h; series mostly up to 57.5 µM
# Method in brief: as §1
# Tov-21-G = test: as above; details: Gynecologic cancer cell panel viability, ATPlite luminescence, 48 h; series mostly up to 57.5 µM
# Method in brief: as §1
# PA-1 = test: as above; details: Gynecologic cancer cell panel viability, ATPlite luminescence, 48 h; series mostly up to 57.5 µM
# Method in brief: as §1
# Hek293T = test: as above; details: Gynecologic cancer cell panel viability, ATPlite luminescence, 48 h, control line for the selectivity index; series mostly up to 57.5 µM
# Method in brief: as §1
# Es-2 = test: as above; details: Gynecologic cancer cell panel viability, ATPlite luminescence, 48 h; series mostly up to 57.5 µM
# Method in brief: as §1
# [1] = qHTS assay to identify inhibitors of the type 1 interferon - major histocompatibility complex class I in skeletal muscle: Counter screen cell viability and HiBit confirmation (AID 1347412); details: iHSKM muscle cells + IFN-b, HiBiT or CellTiter-Glo, 24 h; HiBiT; further: nearly all actives have a fitted effect of over 60% in size
# Method in brief: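 Duplicate plates, pinned identically: one read for HiBiT-tagged endogenous HLA-B luminescence, the other for ATP-content viability via CellTiter Glo. Cells were genome-engineered human myoblasts given 4 ng/ml IFN-b; compounds 12-pt, 1:3 from 46 uM final; 24 hr exposure.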
# Potency means the concentration at half of the fitted maximal effect.
smiles,measurement,setting,value
C=C1C(=O)O[C@@H]2[C@H]3C(C)=CC(=O)C3=C(C)[C@@H](OC(=O)/C(C)=C\C)[C@H](O)[C@@H]12,Potency,C33A,inactive
same,Potency,CAOV3,inactive
same,Potency,CASKI,inactive
same,Potency,HeLa,inactive
same,Potency,JEG-3,inactive
same,Potency,OV90,inactive
same,Potency,SKOV3,inactive
same,Potency,Tov112D,inactive
CC(=O)Nc1cccc(-c2csc(Nc3cc(C)ccn3)n2)c1,Potency,C33A,inactive
same,Potency,CAOV3,inactive
same,Potency,CASKI,inactive
same,Potency,HeLa,inactive
same,Potency,JEG-3,inactive
same,Potency,OV90,inactive
same,Potency,Tov-21-G,inactive
same,Potency,Tov112D,inactive
CCOC(=O)c1csc(Nc2ccc(Cl)cc2)n1,Potency,C33A,inactive
same,Potency,CAOV3,inactive
same,Potency,CASKI,inactive
same,Potency,HeLa,inactive
same,Potency,JEG-3,inactive
same,Potency,OV90,inactive
same,Potency,PA-1,inactive
same,Potency,SKOV3,inactive
same,Potency,Tov-21-G,inactive
same,Potency,Tov112D,inactive
C=C(C(=O)O[C@H]1C/C(C)=C/CC/C(CO)=C/[C@H]2OC(=O)C(=C)[C@H]12)C(O)CO (some centres not stated),Potency,C33A,inactive
same,Potency,CAOV3,inactive
same,Potency,CASKI,inactive
same,Potency,HeLa,inactive
same,Potency,Hek293T,inactive
same,Potency,OV90,inactive
same,Potency,PA-1,inactive
same,Potency,SKOV3,inactive
same,Potency,Tov112D,inactive
CC(=O)O[C@H]1CC(C)(C)CC2[C@]13CO[C@@]21CCC2[C@@]4(C)CC[C@H](O[C@@H]5OC[C@H](O[C@@H]6O[C@H](CO)[C@@H](O)[C@H](O)[C@H]6O[C@@H]6OC[C@@H](O)[C@H](O)[C@H]6O)[C@H](O)[C@H]5O[C@@H]5O[C@H](CO)[C@@H](O)[C@H](O)[C@H]5O)[C@@](C)(CO)C4CC[C@@]2(C)[C@]1(C)C[C@H]3O (some centres not stated),"activity change, negative = cytotoxicity",C33A,-17.3% [at 11.6 µM]
same,"activity change, negative = cytotoxicity",CAOV3,-0.697% [at 11.6 µM]
same,"activity change, negative = cytotoxicity",CASKI,-20.7% [at 11.6 µM]
same,"activity change, negative = cytotoxicity",HeLa,-3.76% [at 11.6 µM]
same,"activity change, negative = cytotoxicity",JEG-3,-9.1% [at 11.6 µM]
same,"activity change, negative = cytotoxicity",SKOV3,-11.7% [at 11.6 µM]
CC(F)(F)CN1CCOc2c(nn(-c3ccccc3Cl)c2-c2ccc(Cl)cc2)C1=O,Potency,C33A,inactive
same,Potency,CAOV3,inactive
same,Potency,Es-2,inactive
same,Potency,HeLa,inactive
same,Potency,Hek293T,inactive
same,Potency,JEG-3,inactive
same,Potency,OV90,inactive
same,Potency,PA-1,inactive
same,Potency,SKOV3,inactive
same,Potency,Tov-21-G,inactive
same,Potency,Tov112D,inactive
O=C(Nc1ccc2[nH]nc(-c3ccncc3)c2c1)[C@@H]1CCN(CC(=O)N2CCN(c3ccc(-c4ncccn4)cc3)CC2)C1,Potency,C33A,inactive
same,Potency,CAOV3,inactive
same,Potency,CASKI,inactive
same,Potency,Hek293T,inactive
same,Potency,JEG-3,inactive
same,Potency,PA-1,inactive
same,Potency,SKOV3,inactive
same,Potency,Tov112D,inactive
Cc1cc(C(C)Nc2ccccc2C(=O)O)c2nc(N3CCOCC3)cc(=O)n2c1 (configuration not stated),Potency,C33A,inactive
same,Potency,CAOV3,inactive
same,Potency,Es-2,inactive
same,Potency,HeLa,inactive
same,Potency,OV90,inactive
same,Potency,Tov112D,inactive
NC(=O)c1ccccc1Nc1ccnc(Nc2cccc(O)c2)n1,Potency,C33A,inactive
same,Potency,CAOV3,8.91 µM (active)
same,Potency,CASKI,12.6 µM (active)
same,Potency,HeLa,3.16 µM (active)
same,Potency,[1],4.97 µM (active)
COc1ccc(C[C@H]2COC(=O)[C@@H]2Cc2ccc(O[C@@H]3O[C@H](CO)[C@@H](O)[C@H](O)[C@H]3O)c(OC)c2)cc1OC,Potency,C33A,inactive
same,Potency,CAOV3,inactive
same,Potency,Es-2,inactive
same,Potency,HeLa,inactive
same,Potency,JEG-3,inactive
same,Potency,OV90,inactive
same,Potency,SKOV3,4.47 µM (active)
same,Potency,Tov-21-G,inactive
same,Potency,Tov112D,inactive
O=C(C1CCCCC1)N(CCN1CCN(c2ccccc2O)CC1)c1ccccn1,Potency,C33A,inactive
same,Potency,CAOV3,inactive
same,Potency,Es-2,inactive
same,Potency,HeLa,inactive
same,Potency,Hek293T,inactive
same,Potency,JEG-3,inactive
same,Potency,OV90,inactive
same,Potency,PA-1,inactive
same,Potency,SKOV3,inactive
same,Potency,Tov-21-G,inactive
same,Potency,Tov112D,inactive
COc1ccccc1S(=O)(=O)Nc1ccc2c(c1)CN(C)C(=O)N2,Potency,C33A,inactive
same,Potency,CAOV3,inactive
same,Potency,CASKI,inactive
same,Potency,Hek293T,inactive
same,Potency,JEG-3,inactive
same,Potency,OV90,inactive
same,Potency,PA-1,inactive
same,Potency,Tov112D,inactive
C=C[C@@]12COC(=O)C(=C)[C@@H]1[C@@H](O)[C@H](C(=C)C(=O)OC)[C@@H](O)C2,Potency,C33A,inactive
same,Potency,CAOV3,inactive
same,Potency,CASKI,inactive
same,Potency,Hek293T,inactive
same,Potency,OV90,inactive
same,Potency,SKOV3,inactive
OC1CCC(Nc2nc(-c3ccccc3)nc3[nH]ccc23)CC1 (configuration not stated),Potency,C33A,inactive
same,Potency,CAOV3,inactive
same,Potency,Es-2,inactive
same,Potency,HeLa,inactive
same,Potency,Hek293T,inactive
same,Potency,JEG-3,inactive
same,Potency,OV90,inactive
same,Potency,PA-1,inactive
same,Potency,SKOV3,inactive
same,Potency,Tov-21-G,inactive
same,Potency,Tov112D,inactive
CC[C@H](C(=O)Nc1ccccc1N1CCCC1)c1ccccc1,Potency,C33A,inactive
same,Potency,CAOV3,inactive
same,Potency,CASKI,inactive
same,Potency,Hek293T,inactive
same,Potency,JEG-3,inactive
same,Potency,OV90,inactive
same,Potency,PA-1,inactive
same,Potency,Tov-21-G,inactive
same,Potency,Tov112D,inactive
Cn1ncc(Cl)c1-c1cc(C(=O)N[C@H](CN)Cc2ccc(F)c(F)c2)sc1Cl,Potency,C33A,5.62 µM (active)
same,Potency,CAOV3,inactive
same,Potency,Es-2,inactive
same,Potency,HeLa,inactive
same,Potency,JEG-3,inactive
same,Potency,PA-1,inactive
same,Potency,SKOV3,14.1 µM (active)
same,Potency,Tov-21-G,891 nM (active)
same,Potency,Tov112D,inactive
Fc1ccc(CN2CCC(Nc3ccc(C(F)(F)F)nn3)CC2)cc1F,Potency,C33A,inactive
same,Potency,CAOV3,inactive
same,Potency,Es-2,inactive
same,Potency,HeLa,inactive
same,Potency,Hek293T,inactive
same,Potency,JEG-3,inactive
same,Potency,OV90,inactive
same,Potency,PA-1,inactive
same,Potency,SKOV3,inactive
same,Potency,Tov-21-G,inactive
same,Potency,Tov112D,inactive
Cc1cc(C)c2c(c1)C(N(Cc1cc(C(F)(F)F)cc(C(F)(F)F)c1)c1nnn(C)n1)CCCN2CC1CCC(C(=O)O)CC1 (configuration not stated),Potency,C33A,inactive
same,Potency,CAOV3,inactive
same,Potency,CASKI,inactive
same,Potency,Hek293T,inactive
same,Potency,JEG-3,inactive
same,Potency,OV90,inactive
same,Potency,Tov-21-G,inactive
